ChEMBL document CHEMBL1201862, “PubChem BioAssay data set” (2004)
Out of some 340,000 compounds screened, about 12,000 (3.5%) were called active. Inconclusive results (about 18%) are left out. The calls are words filed in the database; no cut-off is given here. Many of the other results were omitted from the sample, so actives are more common in it than they were.

Assay: qHTS Assay for Inhibitors of Hepatitis C Virus (HCV).
Type: functional
Conditions: read-out: Potency

SMILES	AC50
CO[C@H]1/C=C\O[C@@]2(C)Oc3c(C)c(O)c4c(O)c(c5c(c4c3C2=O)=NC2(CCN(CC(C)C)CC2)N=5)NC(=O)/C(C)=C\C=C/[C@H](C)[C@H](O)[C@@H](C)[C@@H](O)[C@@H](C)[C@H](OC(C)=O)[C@@H]1C	158 µM (active)
O=C(O)c1cc(O)c2c(c1)[C@@H]([C@H]1c3cc(C(=O)O)cc(O)c3C(=O)c3c(O[C@@H]4O[C@H](CO)[C@@H](O)[C@H](O)[C@H]4O)cccc31)c1cccc(OC3O[C@H](CO)[C@@H](O)[C@H](O)[C@H]3O)c1C2=O (stereo partly specified)	79.4 µM (active)
COc1ccc([C@@]23Oc4cc(OC)cc(OC)c4[C@]2(O)[C@H](O)[C@H](C(=O)N(C)C)[C@H]3c2ccccc2)cc1 [ROCAGLAMIDE]	100 µM (active)
C#CC(=O)N(c1cc(OC)ccc1OC)C(C(=O)NC1CCCC1)c1cccs1 (stereo unspecified)	112 µM (active)
Cl.N[C@@H](CCC(=O)O)C(=O)O [GLUTAMIC ACID HYDROCHLORIDE]	1.12 µM (active)
[N-]=[N+]=NC[C@H](Cc1ccccc1)N1CC[C@@H](OCc2ccccc2)CCC1=O	100 µM (active)
